The nature of assay [1]: A549 cell viability effects, profiling panel, calcein-AM fluorescence, 48 h, basal (AID 1162). As to conditions: higher = more signal.
Assay [2] can be described thus: adipocyte viability effects, profiling panel, cell-based, 3T3-L1 adipocytes, calcein-AM fluorescence, 48 h, basal (AID 1163). As to conditions: 3T3-L1 adipocytes viability, higher = more signal.
Assay [3] can be described thus: HepG2 cell viability effects, profiling panel, calcein-AM fluorescence, 48 h, basal (AID 1164). Conditions: higher = more signal.
Assay [4] in a line: MM1S cell viability effects, profiling panel, calcein-AM fluorescence, 48 h, basal (AID 1165).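 Note: viability of MM1S multiple myeloma cells under basal unstimulated conditions.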 As to conditions: higher = more signal.
The nature of assay [5]: basal RPMI8226 viability, no added stimulus, profiling panel, cell-based, calcein-AM fluorescence, 48 h, PK04 Diversity Set (AID 1166).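 Note: cells grown under basal conditions without added stimulus.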 Conditions: RPMI8226 myeloma viability, higher = more signal.
A short description of assay [6]: basal HepG2 mitochondrial membrane potential changes, profiling panel, cell-based, JC-1 fluorescence, 24 h, 100 nL compound (AID 1167). Conditions: higher = more signal.
The nature of assay [7]: basal 3T3-L1 adipocyte mitochondrial potential changes, profiling panel, cell-based, JC-1 fluorescence, 3T3-L1 adipocytes, 24 h, 100 nL compound (AID 1168). Conditions: JC-1 mitochondrial fluorescence, higher = more signal, called active from +8 up or from −8 down.
Assay [8] in a line: basal RPMI8226 mitochondrial membrane potential changes, profiling panel, cell-based, JC-1 fluorescence, 24 h, 100 nL compound (AID 1169). Conditions: RPMI8226 myeloma, JC-1 mitochondrial potential fluorescence, higher = more signal.
Assay [9] can be described thus: basal MM1S mitochondrial membrane potential changes, profiling panel, cell-based, JC-1 fluorescence, 24 h, 100 nL compound (AID 1170). As to conditions: higher = more signal.
Assay [10] in a line: A549 lung cancer cell viability effects, profiling panel, resazurin fluorescence, 24 h, PK04 Diversity Set (AID 1171). Conditions: higher = more signal, called active from +8 up or from −8 down. In general terms: The colour change of resazurin is a common sign of viable cells or microbes.

The values that follow come from PubChem BioAssay.

Calls of active or inactive are those of the source.
Note: test concentration not given here.

As to `COC(=O)C/C=C/C[C@]1(O)C(=O)N(C)c2ccccc21`, the z-score in [1] was 1.59; in assay [2], 0.349; in assay [3] it was 1.39; in assay [4], 0.672; in [5] it was -0.419; in assay [6], 1.25. Moreover, the z-score in assay [7] was -0.694 (inactive); in [8], -0.838; in assay [9], 2.2; in assay [10], 0.946 (inactive).
Consider `CC(CO)N1C(=O)[C@]2(C)C3C(=O)OCCC/C=C\[C@H]3OC23C=CCN(c2ccc(Cl)cc2)C(=O)[C@@H]13` (stereo not given in full), for which the z-score is 0.592 in assay [1]; -0.329 in assay [2]; 0.94 in assay [3]; 1.77 in assay [4]; 0.202 in assay [5]; 1.19 in assay [6]. Further, the z-score is 0.204 (inactive) in assay [7], -0.765 in assay [8], -0.302 in assay [9] and -0.0794 (inactive) in assay [10].
With `CC1CC/C=C\[C@H]2OC34C=CCN(c5ccc(Cl)cc5)C(=O)[C@H]3N(C(C)CO)C(=O)[C@]4(C)C2C(=O)O1` (stereo not given in full), the z-score in assay [1] was 0.924; in assay [2], -0.761; in assay [3], 1.24; in assay [4], 1.31; in assay [5], 0.37; in [6] it was 0.807. Moreover, the z-score was -0.29 (inactive) in assay [7], -0.0845 in assay [8], -0.723 in [9] and 0.0378 (inactive) in [10].
As for `CCCCC(=C=CC[C@H](O)c1ccc(OCCO)cc1)CCO`, the z-score is -0.113 in assay [1]; 0.524 in assay [2]; 0.761 in assay [3]; -2.4 in assay [4]; 0.0135 in [5]; -1.25 in [6]. The z-score in assay [7] is -0.968 (inactive); in assay [8], -0.573; in [9], -0.952; in assay [10], 0.533 (inactive).
On to `CCCCCCCCCCC(O)C1C=CC2C(=O)N(c3ccccc3)C(=O)C2N1Nc1ccc(C#N)cc1` (stereo not given), for which the z-score in assay [1] was -2.09; in assay [2] it was 0.0958; in assay [3], -4.9; in assay [4], -3.73; in [5], -4.13; in [6] it was -3.28. Further, the z-score in [7] is -0.15 (inactive); in assay [8], -0.939; in assay [9], -0.469; in assay [10] it was -0.186 (inactive).
Consider `CC(C)[Si]1(C(C)C)OCc2cc(C3CC3)nc(-c3ccc(Oc4ccccc4)cc3)c21`, for which the z-score in assay [1] is 1.25; in assay [2], 0.676; in assay [3], 0.468; in assay [4], -0.795; in assay [5], -1.94; in [6] it was -2.33. In addition, the z-score in assay [7] is 0.138 (inactive); in [8], -0.989; in assay [9], 0.196; in [10], 2.94 (inactive).
With `Cc1ccc(S[C@]2(C(=O)O)CC(=O)N(C3CCCCC3)[C@@H]2c2ccc(CO)cc2I)cc1`, the z-score in assay [1] is -0.756; in assay [2] it was 0.505; in assay [3], -0.561; in assay [4] it was -2.64; in [5], -2.13; in assay [6] it was -1.1. In addition, the z-score was -0.343 (inactive) in assay [7], -0.278 in assay [8], 0.0653 in assay [9] and 0.808 (inactive) in [10].
Consider `CCOC(=O)C=Cc1cccc(C)c1O`, for which the z-score in assay [1] was -0.877; in [2], 0.407; in [3] it was -0.833; in [4], -0.536; in assay [5], -0.731; in [6], -0.768. Also, the z-score in [7] was -0.0308 (inactive); in [8], -0.642; in assay [9], -1.16; in [10] it was -0.871 (inactive).
Regarding `CCOC(=O)C[C@H]1[C@H](OC(=O)c2ccc(C(=O)c3ccccc3)cc2)[C@@H](NC(=O)C2CCCCC2)c2cc(OCCCO)ccc2N1C(=O)c1ccc2ccccc2n1`, the z-score in assay [1] was 0.123; in assay [2], 0.347; in [3] it was 2.23; in assay [4] it was -0.436; in [5], 1.31; in assay [6], 1.9. The z-score was 1.45 (inactive) in assay [7], 0.592 in assay [8], -0.543 in assay [9] and -0.0397 (inactive) in assay [10].
As for `N[C@@H](Cc1ccccc1)C(=O)NCc1cn(Cc2ccccc2)nn1`, the z-score in assay [1] is 0.322; in [2], 0.0811; in assay [3], -0.256; in [4] it was -0.0838; in [5] it was -1.11; in [6], 0.178. Moreover, the z-score in [7] was -0.0638 (inactive); in [8] it was 0.556; in [9], 0.919; in assay [10] it was 0.825 (inactive).
Regarding `COc1cc2c(cc1O)C(C1CC1)N(Cc1cccc(OC(F)(F)F)c1)CC2` (stereo not given), the z-score in assay [1] was -1.74; in assay [2], 0.119; in [3], -3.68; in [4], -3.18; in [5] it was -2.99; in [6] it was -2.84. The z-score is -0.356 (inactive) in [7], -0.686 in assay [8], -2.61 in assay [9] and -1.05 (inactive) in assay [10].
For the compound `CCC#CCN(Cc1ccccc1Br)[C@H](/C=C/C1CC1)[C@@H](O)Cc1ccccc1`, the z-score is -0.382 in assay [1]; 0.929 in [2]; -0.713 in assay [3]; -2.23 in assay [4]; -3.31 in [5]; -1.28 in assay [6]. Moreover, the z-score was -0.611 (inactive) in assay [7], -0.774 in [8], -1.39 in [9] and 2.76 (inactive) in assay [10].
In the case of `CCCCN1CC=CC23O[C@@H]4/C=C\CCCOC(=O)C4[C@H]2C(=O)N(CCO)[C@@H]3C1=O` (stereo not given in full), the z-score in assay [1] is -0.129; in assay [2], 1.63; in assay [3], -0.0509; in [4], 1.04; in [5], -0.711; in [6], -0.415. Moreover, the z-score in [7] is 0.0794 (inactive); in assay [8], 0.378; in assay [9] it was 1.39; in assay [10] it was -0.688 (inactive).
As to `Cn1cccc1C(O)C1C=CC2C(=O)N(c3ccccc3)C(=O)C2N1Nc1ccccc1` (stereo not given), the z-score in [1] is -0.514; in assay [2], -1.86; in [3], 0.316; in assay [4], -0.615; in assay [5], -0.244; in assay [6], -1.3. Besides, the z-score in assay [7] was -0.96 (inactive); in assay [8], -0.509; in assay [9], -1.32; in [10], -0.386 (inactive).
`COc1ccc([Si](C)(C)[C@@H]2[C@@H](CCO)O[C@]3(C(=O)N(Cc4cccc(NC(=O)[C@H](C)O)c4)c4ccccc43)[C@H]2C)cc1`: the z-score in [1] is -3.78; in assay [2] it was -0.578; in assay [3], -4.53; in assay [4], -2.88; in assay [5] it was -4.36; in [6] it was -1.37. The z-score in assay [7] was 1.5 (inactive); in assay [8], -1.06; in assay [9] it was -2.24; in [10], -5.11 (inactive).
As to `COc1cc(C(O)C2C=CC3C(=O)N(C)C(=O)C3N2Nc2ccccc2)cc(OC)c1OC` (stereo not given), the z-score is 0.212 in [1]; 0.555 in assay [2]; -0.0987 in assay [3]; 0.0355 in [4]; 0.438 in assay [5]; -0.349 in [6]. Moreover, the z-score in assay [7] was -0.604 (inactive); in assay [8], 0.221; in [9], -0.471; in assay [10], 0.144 (inactive).
